Our source for the Potency values is PubChem BioAssay (NCATS).

Records with an inconclusive call do not appear. Where a call stands in place of a potency, no number is given. Activity calls are given as the source filed them. Calls follow the shape of the dose curve; as a rule, active = well fitted cell-killing curve with a large enough effect; inconclusive = small, poorly fitted or top-dose-only effect; inactive = flat fitted curve, though single readings scatter.
Potency is read from the fitted curve at half-maximal effect.

The nature of this assay: Cell Viability - LYMP2-012 (AID 982).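 Also: cellular ATP by luciferase luminescence where a drop means cytotoxicity; cells exposed to compound for one day before reading; nearly all actives have a fitted effect of over 55% in size.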 The note with it: LYMP2-012 lymphoblastoid cell viability qHTS; series mostly up to 92.2 µM. From the text: NIH Chemical Genomics Center [NCGC]
NIH Molecular Libraries Screening Centers Network [MLSCN]
National Institutes of Environmental Health Sciences [NIEHS]
National Toxicology Program [NTP]
We have developed a 1536-well cell-based assay for quantitative high throughput screening (qHTS) against a number of cell lines to determine in vitro cytotoxicity of small molecules. This particular assay uses a human lymphoblastoid cell line (LYMP2-012) purchased from Coriell Institute for Medical Research.
NCGC Assay Protocol Summary:
The CellTiter-Glo luminescent cell viability assay (Promega) is a homogeneous method to measure the number of viable cells in culture. The end point readout of this assay is based on quantitation of intracellular ATP, an indicator of metabolic activity, using the luciferase reaction. Luciferase catalyzes the oxidation of beetle Luciferin to oxyluciferin and light in the presence of ATP. The luminescent signal is proportional to amount of ATP present.
Using the CellTiter-Glo luminescent cell viability assay, the amount of cellular ATP was measured in the lymphoblastoid cell line with complete culture medium following compound treatment for 24 hours. The assay was performed in opaque white Kalypsys 1536-well plates. In the screen, tetraoctylammonium bromide was used as positive control. Library compounds were measured for their ability to cause acute toxicity in the cell line, as reflected by a decrease in intracellular ATP levels, in a concentration-dependent manner. […] AC50 values were determined from concentration-response data modeled with the standard Hill equation.
qHTS protocol for CellTiter Glo lymphoblastoid cellular assay
[Step] [Parameter] [Value] [Description]
1. Reagent; 5 uL; 2500 lymphoblastoid cells/well
2. Time; 5 hr; 37 C incubation
4. Controls; 23 nL; Tetraoctylammonium bromide 6.4pM to 92 uM
5. Time; 24 hr; 37 C incubation
6. Reagent; 5 uL; CellTiter Glo reagent
7. Time; 30 min; Room Temperature
8. Detection; Luminescence; Viewlux plate reader
Keywords: cell viability, cytotoxicity, lymphoblastoid cell line, luminescence, NTPHTS, NTPHTS_NCGC, NIEHS, DSSTox, MLSMR, MLSCN, NIH Roadmap, qHTS, NCGC
On the technique in general: Quantitative high-throughput screening tests each substance at several concentrations.
For `Oc1ccccc1`, the Potency entry is “inactive”.

Consider `COc1cc(C=O)ccc1O`, for which the Potency entry is “inactive”.

On to `Cc1cc(C(C)(C)C)c(O)c(C(C)(C)C)c1`, for which the Potency entry was “inactive”.

`CCCCC(CC)COC(=O)c1ccccc1C(=O)O` (stereo unspecified): the Potency entry was “inactive”.

Consider `Nc1cccc2c(N)cccc12`, for which the Potency result was “inactive”.

On to `O=C(Oc1ccccc1)c1ccccc1O`, for which the Potency entry is “inactive”.

`C1=CC2C3C=CC(C3)C2C1` (stereo unspecified): the Potency entry is “inactive”.

Take `Brc1ccccc1-c1ccccc1`: the Potency entry was “inactive”.

`CCCC(=O)c1cc(O)c(O)cc1O`: the Potency entry is “inactive”.

In the case of `c1ccc2occc2c1`, the Potency entry is “inactive”.

`Nc1c2ccccc2nc2ccccc12`: the Potency is 10 µM (active).

Take `Nc1ccc(O)cc1`: the Potency is 31.6 µM (active).

With `CC(C)C(C)(C)C(C)(C)C(C)(C)S`, the Potency result was “inactive”.

As for `O=C(NO)c1ccccc1`, the Potency result was “inactive”.

In the case of `CC(C)(C)c1ccc(O)c(O)c1`, the Potency was 39.8 µM (active).

With `Cc1ccc(O)cc1`, the Potency result is “inactive”.

Turning to `O=C(c1ccccc1)c1ccccc1`, the Potency result is “inactive”.

With `OCc1c[nH]c2ccccc12`, the Potency result was “inactive”.

`CCCCCCCCCCCCCCCC[n+]1ccccc1`: the Potency was 12.6 µM (active).

Take `CC(=O)OC/C=C(C)/C=C/C=C(C)/C=C/C1=C(C)CCCC1(C)C`: the Potency is 50.1 µM (active).

On to `CC(C)(c1ccc(O)cc1)c1ccc(O)cc1`, for which the Potency entry was “inactive”.
